Only some compounds are listed: those with a hit (about 21% of all), similar ones and a draw of the others.
Cycloheximide cs: affects cycloheximide protein synthesis inhibition readout, counter-screen; cell reporter, cycloheximide protein synthesis inhibition counterscreen; max response, %; 12% of 300,000 active; in the data active = max response mostly above about 13%, no sharp cut-off; inactive = mostly below about 14%; note: read at 38.3 µM for the half of the compounds with a filed dose; 0% is about no effect
HCV inhibitor: blocks hepatitis C virus; 3.4% of 340,000 active; Potency, µM (titrated, usually from 41.8 µM), for inactives: at the highest dose activity change, negative = inhibition, actives largely listed as inhibitors; Huh7.5.1 HCVcc-Cre infection, luciferase reporter, 44 h; note: potency is the fitted concentration of half-maximal effect; % is set by controls: 0 for no effect and ±100 for the full control effect
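Luciferase read-out (15 sec integration) after a 15 min room-temperature substrate step quantifies HCVcc-Cre infection. Cells, 1,000 per well, had compound added 4 h post-plating, then virus at ~0.5 moi, and were cultured 44 h.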
Pf growth 48h: P. falciparum growth inhibition at 48 hours (one generation) | P. falciparum luciferase growth in erythrocytes, 48 h | AID 504832 | Potency, µM (series often up to 28.7 µM), without a hit: at the highest dose activity change, negative = inhibition, actives largely listed as inhibitors | 5.9% of 310,000 active; note: potency is the fitted concentration of half-maximal effect; % is set by controls: 0 for no effect and ±100 for the full control effect
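Luminescence readout; reporter = integrated firefly luciferase in P. falciparum. RBC culture at 2% hematocrit, 0.1% parasitemia final, 37 C/5% CO2; decreased signal taken as growth inhibition.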
Pf growth 96h: P. falciparum growth inhibition at 96 hours | P. falciparum luciferase reporter growth, 96 h | Potency, µM (doses to about 28.7 µM), inactives show at the highest dose activity change, negative = inhibition, most hits filed as inhibitors | 6.9% of 320,000 active | AID 504834; note: potency is the fitted concentration of half-maximal effect; % is set by controls: 0 for no effect and ±100 for the full control effect
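Plates of compound plus infected erythrocytes (2% hematocrit, 0.05% parasitemia final) incubate 96 hours, 37 C, 5% CO2. Detection reagent added; reduced luminescence from the parasites' luciferase reporter flags inhibition.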
AMA1-RON2 inh: inhibitors of Plasmodium falciparum AMA1-RON2 interaction; AlphaScreen AMA1-biotinylated RON2 peptide binding; Potency, µM (top dose mostly 58.2 µM), without a hit: at the highest dose activity change, negative = inhibition, hits mostly inhibitors; 0.2% of 360,000 active;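 note: potency is the fitted concentration of half-maximal effect; 0% = vehicle wells and -100% = peptide control; nearly all actives have a fitted effect of over 45% in size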
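AMA1 (3D7) with his tag at 25 nM final met compounds first, then biotinylated RON2 peptide at 25 nM; detection used donor plus acceptor beads, 10 µg/mL apiece, read by AlphaScreen after 30 min at room temperature.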
Shiga inhibitor: Shiga toxin inhibition; Vero cells, Shiga toxin protein synthesis inhibition reporter; inhibition, % at 38.7 µM; 9.2% of 290,000 active; AID 2315; in the data active = inhibition mostly above about 28%, no sharp cut-off; inactive = mostly below about 43%; note: 0% is about no effect
The depositor's hits bear a star; [ ] = remark or other dose. Unless noted, calls come from the whole dose curve; as a rule, active = well fitted curve in the direction sought with a large enough effect; inconclusive = small, poorly fitted or top-dose-only effect, or another doubt; inactive = no such curve, though single readings can be large; an effect the other way counts as inactive or inconclusive.

For O=C(Cc1ccccc1[N+](=O)[O-])OCN1C(=O)c2ccccc2C1=O the results were Cycloheximide cs 18*, HCV inhibitor 13%, Pf growth 48h 2%, Pf growth 96h 12%, AMA1-RON2 inh -7% and Shiga inhibitor 30.
`COc1ccc(NS(=O)(=O)c2cc(NC(=O)CCNC(C)=O)ccc2N2CCOCC2)cc1` gave HCV inhibitor -4%, Pf growth 48h 7%, Pf growth 96h 2% and AMA1-RON2 inh -12%.
CCOC(=O)c1sc2nc(C)nc(SCC(=O)NC3CCS(=O)(=O)C3)c2c1C (configuration not stated) was read as Cycloheximide cs 6, HCV inhibitor -4%, Pf growth 48h -20%, Pf growth 96h inconclusive, AMA1-RON2 inh -1% and Shiga inhibitor 11.
COc1ccccc1NS(=O)(=O)c1cccc(C(=O)NCC(c2ccco2)N2CCCCC2)c1 (configuration not stated) was read as HCV inhibitor inconclusive, Pf growth 48h 5.2µM*, Pf growth 96h inconclusive and AMA1-RON2 inh 28%.
CCCCCC(=O)Nc1ccc(-c2nnc3n2CCCCC3)cc1 was read as Cycloheximide cs 2, HCV inhibitor 11%, Pf growth 48h inconclusive, Pf growth 96h inconclusive, AMA1-RON2 inh -5% and Shiga inhibitor -19.
O=C(N/N=C/c1cccnc1)c1ccc(NC(=O)c2ccc(Cl)cc2)cc1 was read as Cycloheximide cs -3, HCV inhibitor inconclusive, Pf growth 48h inconclusive, Pf growth 96h 20%, AMA1-RON2 inh 2% and Shiga inhibitor -5.
`CC(C)(C)NCC(O)CON=C1c2ccccc2-c2ccccc21` (configuration not stated) gave Cycloheximide cs -1, HCV inhibitor 25µM*, Pf growth 48h inconclusive, Pf growth 96h inconclusive, AMA1-RON2 inh 8% and Shiga inhibitor -5.
For O=C(CCN1C(=O)c2ccccc2C1=O)OCN1C(=O)c2ccccc2C1=O the results were Cycloheximide cs 9, HCV inhibitor 13%, Pf growth 96h -9%, AMA1-RON2 inh 1% and Shiga inhibitor 7.
`CCCCCCN(C(=O)CCCCCN1C(=O)NC(c2ccccc2)C(C(=O)OCc2ccccc2)=C1C)C(C(=O)NCCCC)c1ccc(OCC(=O)OC)c(C(=O)OC)c1` (configuration not stated) gave Cycloheximide cs -3, Pf growth 48h 2.1µM*, Pf growth 96h 3.3µM* and Shiga inhibitor -8.
COc1cccc(C(O)c2nc(-c3cncnc3)cs2)c1 (configuration not stated) was read as AMA1-RON2 inh 0%.
Cc1cc(/C=N/NC(=O)c2ccncc2)c(C)n1-c1ccccc1 was read as Cycloheximide cs 26*, HCV inhibitor inconclusive, Pf growth 48h 26%, Pf growth 96h inconclusive, AMA1-RON2 inh 63% and Shiga inhibitor 23*.
`CN(CC(=O)Nc1ccc(F)c(F)c1F)C(=O)c1ccc(=O)[nH]c1` gave Cycloheximide cs 38*, HCV inhibitor 3%, Pf growth 48h 194%, Pf growth 96h 191%, AMA1-RON2 inh 13% and Shiga inhibitor 50*.
Screening COc1ccc(C2CC(=O)N(CC(=O)NCC3CCCO3)c3ccccc3S2)cc1OC (configuration not stated) returned Cycloheximide cs 25*, HCV inhibitor -9%, Pf growth 48h inconclusive, Pf growth 96h inconclusive, AMA1-RON2 inh -1% and Shiga inhibitor 18.
CCn1ncc(Br)c1C(=O)Nc1ccc(C(C)C)cc1 was read as Cycloheximide cs 64*, HCV inhibitor inconclusive, Pf growth 48h -8%[0.00184 µM], Pf growth 96h inconclusive, AMA1-RON2 inh 9% and Shiga inhibitor 69*.
COc1ccc(Nc2nccc(N(C)C)c2C#N)cc1 was read as Cycloheximide cs 8, HCV inhibitor 19%, Pf growth 48h 18%, Pf growth 96h inconclusive, AMA1-RON2 inh 17% and Shiga inhibitor 7.
Cc1cc(C)cc(NS(=O)(=O)c2csc(C(N)=O)c2)c1 was read as Cycloheximide cs -3, HCV inhibitor -4%, Pf growth 48h 5%[0.00184 µM], Pf growth 96h inconclusive, AMA1-RON2 inh 2% and Shiga inhibitor 2.
Screening CC(C)CC(NC(=O)c1ccc(Cl)cc1Cl)C(=O)O (configuration not stated) returned Cycloheximide cs -4, HCV inhibitor -11%, Pf growth 48h 1%, AMA1-RON2 inh -14% and Shiga inhibitor -24.
O=C(COC(=O)C1=COCCO1)Nc1ccc(Br)cc1Br was read as HCV inhibitor -10% and AMA1-RON2 inh 1%.
`COc1ccccc1OCC(=O)Nc1oc(-c2ccccc2)c(-c2ccccc2)c1C#N` gave Cycloheximide cs -4, HCV inhibitor inconclusive, Pf growth 48h 14%, AMA1-RON2 inh -16% and Shiga inhibitor 20.
For O=C(Nc1ccc(F)cc1F)c1ccc2c(c1)OCCO2 the results were Cycloheximide cs 29*, HCV inhibitor 10%, Pf growth 48h 135%, Pf growth 96h -18%, AMA1-RON2 inh 3% and Shiga inhibitor 83*.
N/C(=N\OC(=O)Oc1ccccc1)c1cccc([N+](=O)[O-])c1 was read as Cycloheximide cs 7, HCV inhibitor 11%, Pf growth 48h 7%, Pf growth 96h 26%, AMA1-RON2 inh 16% and Shiga inhibitor -7.
For Cc1cccc(-c2nsc(SCC(=O)Nc3ccc4c(c3)OCO4)n2)c1 the results were Cycloheximide cs 27*, HCV inhibitor -26%, Pf growth 48h inconclusive, Pf growth 96h -65%, AMA1-RON2 inh -2% and Shiga inhibitor 36*.
For COC(=O)[C@]1(Cc2ccccc2)N[C@H](c2ccc(-c3cc(C(C)=O)cs3)cc2)[C@@H]2C(=O)N(C)C(=O)[C@@H]21 the results were HCV inhibitor inconclusive, Pf growth 48h 9.3µM*, Pf growth 96h inconclusive and AMA1-RON2 inh 6%.
Screening O=C(Nc1ccc(Br)cc1C(=O)O)c1ccc2c(c1)C(=O)N(Cc1ccccc1)C2=O returned Cycloheximide cs 34*, HCV inhibitor 22%, Pf growth 48h -19%, Pf growth 96h inconclusive, AMA1-RON2 inh -5% and Shiga inhibitor 36*.
Screening Cc1ccc(COC(=O)c2nn(-c3ccccc3)nc2N)cc1 returned Cycloheximide cs 18*, HCV inhibitor 2%, Pf growth 48h -8%, Pf growth 96h 3%, AMA1-RON2 inh 60% and Shiga inhibitor 21.
CC1=NN(C(=O)c2ccccc2)C(O)(c2ccc(Br)cc2)C1 (configuration not stated) was read as Cycloheximide cs 44*, HCV inhibitor inconclusive, Pf growth 48h inconclusive, Pf growth 96h 3.7µM*, AMA1-RON2 inh 7% and Shiga inhibitor 68*.
For Cc1c(CCO)c(=O)n(C)n1C(=O)c1ccc(F)cc1 the results were Cycloheximide cs 1, HCV inhibitor 2%, Pf growth 48h 12%, Pf growth 96h 46%, AMA1-RON2 inh -7% and Shiga inhibitor -12.
